UDG counterscr = Primary qHTS assay for inhibitors of Activation Induced Cytidine Deaminase (AID): UDG Counterscreen signal; Uracil-DNA glycosylase; FRET deamination/UDG coupled assay, UDG read, 4 h; AID 1347430, 2020; 0.14% of 91,000 active; Potency, µM (titrated, usually from 115 µM), for the others: at the highest dose activity change, negative = inhibition, hits mostly inhibitors; note: potency is the fitted concentration of half-maximal effect; % is set by controls: 0 for no effect and ±100 for the full control effect; nearly all actives have a fitted effect of over 65% in size
AID inhibitor = Primary qHTS assay for inhibitors of Activation Induced Cytidine Deaminase (AID): AID signal; Single-stranded DNA cytosine deaminase (Homo sapiens), Q9GZX7; AID deamination FRET fluorescence, UDG-coupled, 4 h; Potency, µM (top dose mostly 115 µM), hits mostly inhibitors; 0.32% of 91,000 active; AID 1347428, 2020; note: potency is the fitted concentration of half-maximal effect; % is set by controls: 0 for no effect and ±100 for the full control effect; nearly all actives have a fitted effect of over 25% in size
Target sequence (Q9GZX7 whole entry, looked up): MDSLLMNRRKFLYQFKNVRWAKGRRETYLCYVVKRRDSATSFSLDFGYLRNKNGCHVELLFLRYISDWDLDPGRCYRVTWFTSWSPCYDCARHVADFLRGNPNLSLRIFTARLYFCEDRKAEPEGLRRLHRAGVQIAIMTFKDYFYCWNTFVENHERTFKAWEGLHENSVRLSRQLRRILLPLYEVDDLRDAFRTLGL
DRV1 agonist = qHTS for Agonists of Human Resolvin D1 Receptor DRV1; activation, % at 76.9 µM; AID 1346428, 2018; CHO-K1 GPR32 beta-arrestin PathHunter luminescence, 90 min; zero percent set by DMSO-only wells; 2.5% of 48,000 active;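 active = activation of at least 60% and not above a set upper limit, about 1 call in 100 departs from these limits; inconclusive = activation of 40% to 60%, or above that upper limit; inactive = activation under 40%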; note: 0% is about no effect
Target sequence (O75388 whole entry, looked up): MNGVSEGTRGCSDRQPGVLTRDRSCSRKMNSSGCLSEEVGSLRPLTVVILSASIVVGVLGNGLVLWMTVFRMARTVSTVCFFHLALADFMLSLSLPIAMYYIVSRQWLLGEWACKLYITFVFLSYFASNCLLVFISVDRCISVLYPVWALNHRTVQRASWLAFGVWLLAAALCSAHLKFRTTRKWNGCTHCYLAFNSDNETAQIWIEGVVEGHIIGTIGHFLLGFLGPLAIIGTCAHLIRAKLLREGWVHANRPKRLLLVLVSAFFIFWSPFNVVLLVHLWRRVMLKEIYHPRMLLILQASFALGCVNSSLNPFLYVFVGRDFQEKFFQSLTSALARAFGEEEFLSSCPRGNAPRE
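PathHunter enzyme-fragment complementation, CHO-K1 GPR32 stable line; 2,500 cells/well, overnight attach; cpd 90 min 37 °C 5% CO2; detection reagent 1 h RT; chemiluminescence. DMSO = EC0.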
* hit, by the source's call; i = inactive; u = inconclusive; x = no result given; ! = not active in a repeat; [ ] = remark or other dose. This excerpt belongs to a sample that is enriched for hits. Unless noted, calls come from the whole dose curve; as a rule, active = well fitted curve in the direction sought with a large enough effect; inconclusive = small, poorly fitted or top-dose-only effect, or another doubt; inactive = no such curve, though single readings can be large; an effect the other way counts as inactive or inconclusive.

SMILES | UDG counterscr | AID inhibitor | DRV1 agonist
CCOc1ccccc1NC(=O)c1c(NC(=O)COc2ccccc2)sc2c1CCCC2 | 2.2% | i | 105.2*
CC(=O)N1N=C(c2ccc(C)cc2)CC1c1cn(-c2ccccc2)nc1-c1cccs1 (configuration not stated) | -6.0% | i | -5.6
Cc1ccc(C)c(N2CCN(CCCNC(=O)Nc3cc(Cl)ccc3C)CC2)c1 | 3.8% | i | -3.9
N#Cc1cccc(NC(=O)C2(c3ccc(Cl)cc3)CCC2)c1 | -13.2% | i | x
Cc1coc2cc3oc(=O)c(CCC(=O)N4CCCCC4)c(C)c3cc12 | 9.5% | i | 106.8*
COc1ccc(C(=O)Nc2cnc3c(cnn3C(C)C)c2)cc1S(=O)(=O)N1CCCC1 | 1.2% | i | x
CC(=O)N1CCC2(CC1)Oc1ccc(Br)cc1C1CC(c3ccc(Cl)cc3)=NN12 (configuration not stated) | 0.2% | i | x
CCOc1ccccc1CNc1ncnc2c1nc1n2CCCC1 | -1.9% | i | -8.1
COc1ccc2c(CNCc3cccs3)c(C(=O)O)n(Cc3ccccc3)c2c1 | 5.0% | i | 43.8
CC(C)c1ccc(NC(=O)CCNS(=O)(=O)c2cccc3nsnc23)cc1 | 2.9% | i | 75.0*
Cc1c(CNCCCc2ccccc2)c(C(=O)O)c(C)n1Cc1ccc(Cl)cc1 | -7.5% | i | 94.9*
O=C(CCc1nc(-c2ccncc2)no1)Nc1ccc(N2CCOCC2)cc1 | -9.8% | i | x
COc1ccc2c(CNCc3ccc(C)o3)c(C(=O)O)n(Cc3ccccc3C)c2c1 | 5.7% | i | -6.4
Cc1nn(-c2nc(CC(=O)Nc3cccnc3)cs2)c(C)c1Cc1ccccc1 | -5.8% | i | x
COC(=O)c1ccn(Cc2ccc(Cl)cc2Cl)n1 | 2.3% | i | x
Cc1ccc(-c2csc(Nc3ccc(S(=O)(=O)Nc4nc(C)cc(C)n4)cc3)n2)cc1 | u | i | x
O=[N+]([O-])c1cc(S(=O)(=O)N/N=C/c2cccs2)ccc1Cl | 7.5% | i | x
CC(=O)c1ccc(C(C)(C)C)cc1 | 0.8% | i | x
COc1ccc(Cl)cc1NC(=O)COc1cccc2c(=O)n(C)ccc12 | u | i | -2.9
COc1ccc(Cn2c(C(=O)O)c(CNCc3ccc(C)o3)c3ccc(OC)cc32)cc1 | -5.1% | i | 74.6*
COc1cc(/C=C(\C#N)C(=O)Nc2nnc(C(F)(F)F)s2)ccc1OCc1ccc(C(F)(F)F)cc1C(F)(F)F | -6.7% | 50.1µM* | 9.6
CC1CCCN(C(C)C(=O)Nc2ccc(C#N)cc2)C1 (configuration not stated) | -5.9% | i | x
COc1ccc(Cn2c(C(=O)O)c(CNC3CCCC3)c3ccc(OC)cc32)cc1 | -5.7% | i | 19.6
CCc1ccc(N(C)S(=O)(=O)c2ccc3[nH]cc(C(=O)NCC4CCCO4)c(=O)c3c2)cc1 (configuration not stated) | -22.7% | i | 110.3*
Cc1ccc(C(=O)Nc2ccc(S(=O)(=O)O)c3cc(S(=O)(=O)O)cc(S(=O)(=O)O)c23)cc1NC(=O)c1cccc(NC(=O)Nc2cccc(C(=O)Nc3cc(C(=O)Nc4ccc(S(=O)(=O)O)c5cc(S(=O)(=O)O)cc(S(=O)(=O)O)c45)ccc3C)c2)c1 | 8.1% | 7.08µM* | -14.5
SMILES | UDG counterscr | AID inhibitor | DRV1 agonist
Cc1cc2ccccc2n1CCNC(=O)c1cccc(Br)c1 | -6.1% | i | 25.1
CC(C)C(=O)Nc1cccc(C(=O)Nc2nnc(CC(C)(C)C)s2)c1 | -0.6%[57.5 µM] | i | 61.7*
Cc1ccc(NC(=O)c2cc(S(=O)(=O)N3CCCc4ccccc43)ccc2F)cc1F | u | i | -13.9
Cc1ccc(Nc2nc3ccccc3nc2NS(=O)(=O)c2ccc3c(c2)OCCO3)cc1 | -10.2% | i | x
CCC1CCCCN1S(=O)(=O)c1ccc2c(c1)CCCN2C(C)=O (configuration not stated) | -0.3% | i | -20.0
CN(Cc1ccccc1)S(=O)(=O)c1nnc(NC(=O)c2cccc(Cl)c2)s1 | 0.1%[57.5 µM] | u | 67.9*
CCCCS(=O)(=O)CCS(=O)(=O)CCCC | -0.1% | i | x
O=S(=O)(NCC(Nc1ccc(Cl)cc1)c1ccccc1)c1ccccc1 (configuration not stated) | 9.3% | i | 108.7*
COc1ccc2c(CNC3CCC(C)CC3)c(C(=O)O)n(Cc3ccc(F)cc3)c2c1 (configuration not stated) | 10.5% | i | 91.1*
C=CCNS(=O)(=O)c1ccc(C(=O)O)cc1 | 9.5% | i | x
Cc1cc(C)c(C(=O)Nc2ccccc2C)c(SCC(=O)NC2CCCCC2)n1 | -4.7% | i | x
CCc1ccc2c(c1)NC(c1ccc(C)o1)=NC(c1ccc(F)cc1)=N2 | -11.7% | i | x
C=CCOc1ccc(/C=C/c2cc(C(=O)O)c3ccccc3n2)cc1OC | 4.9% | i | x
Cn1c(SCc2ccc(F)cc2)nc2ccc(C(=O)NCc3ccc(Cl)cc3)cc21 | -11.6% | u | -2.4
CCOc1ccc(-c2nc(CSCC(=O)N3CCN(c4ccc(F)cc4)CC3)c(C)o2)cc1 | -8.7% | i | -14.1
Oc1ccc(NCc2ccccc2OCc2ccc(Cl)cc2)cc1 | -10.6% | 31.6µM* | 0.3
Cc1ccccc1NC(=O)COC(=O)/C=C/c1cccc2cccnc12 | -6.3% | i | x
COc1ccccc1OCCCSc1nc(-c2ccc(C(C)(C)C)cc2)nc2cc(=O)[nH]n12 | 0.8% | u | 75.1*
CCOc1ccc(NC(=O)NCCCN2CCN(c3ccc(OC)cc3)CC2)cc1 | -13.0% | u | -2.7
COc1ccc(C(=O)Nc2cc(-c3nc4ccccc4o3)ccc2OC)cc1Cl | 26.5% | i | x
Nc1nccnc1C(=O)NCc1ccc(OC(F)F)cc1 | -0.8% | i | x
O=C(CCNS(=O)(=O)c1ccc2c(c1)CCN2C(=O)C1CC1)N1CCN(c2ccccc2F)CC1 | 1.3% | i | 70.6*
CCOc1ccc(NC(=O)Nc2cc3c(cc2N2CCCCC2)n(C)c(=O)n3C)cc1 | -9.4% | i | 107.0*
CC(C)c1ccc(C2=CC(c3cccc(Cl)c3)n3ncnc3N2)cc1 (configuration not stated) | -12.7%[57.5 µM] | u | 73.7*
C=Cc1ccc(Cn2c(=O)n(-c3cccc(Cl)c3)c(=O)c3c4c(sc32)CN(C(C)=O)CC4)cc1 | 79.4µM* | u | -24.5
COc1ccc(Nc2cc(C)c3cc(NC(=O)COc4cccc(C)c4)ccc3n2)cc1 | -15.0% | u | 72.4*
CCOc1ccc(C(=O)Nc2ccc3nc(N(CC)CC)cc(C)c3c2)cc1 | -6.7% | i | 22.5
O=C(Nc1cc(Cl)cc(Cl)c1)C(=O)c1c[nH]c2ccccc12 | -1.3% | i | x
CC(NC(=O)C1CCCC1)c1ccc(C(F)(F)F)cc1 (configuration not stated) | 5.7% | i | x
Cc1ccccc1OCC(=O)Nc1ccc2c(c1)nc(Cn1cccn1)n2CC(C)C | 1.8% | i | x
